High-throughput results: PubChem BioAssay, National Center for Advancing Translational Sciences (NCATS)
FLuc modulator: qHTS profiling assay for firefly luciferase inhibitor/activator using purifed enzyme and Km concentrations of substrates (counterscreen for miR-21 project) | 6.9% of 360,000 active | AID 588342, 2011 | purified FLuc, Km substrates, luminescence inhibition | Luciferin 4-monooxygenase (Photinus pyralis), P08659 | Potency, µM (series often up to 57.5 µM), for the others: at the top dose activity change, negative = inhibition, usual class: inhibitors;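 further: plate controls were vehicle for no effect and reference inhibitor for full effect; nearly all actives have a fitted effect of over 55% in size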
Target sequence (P08659 whole entry, looked up): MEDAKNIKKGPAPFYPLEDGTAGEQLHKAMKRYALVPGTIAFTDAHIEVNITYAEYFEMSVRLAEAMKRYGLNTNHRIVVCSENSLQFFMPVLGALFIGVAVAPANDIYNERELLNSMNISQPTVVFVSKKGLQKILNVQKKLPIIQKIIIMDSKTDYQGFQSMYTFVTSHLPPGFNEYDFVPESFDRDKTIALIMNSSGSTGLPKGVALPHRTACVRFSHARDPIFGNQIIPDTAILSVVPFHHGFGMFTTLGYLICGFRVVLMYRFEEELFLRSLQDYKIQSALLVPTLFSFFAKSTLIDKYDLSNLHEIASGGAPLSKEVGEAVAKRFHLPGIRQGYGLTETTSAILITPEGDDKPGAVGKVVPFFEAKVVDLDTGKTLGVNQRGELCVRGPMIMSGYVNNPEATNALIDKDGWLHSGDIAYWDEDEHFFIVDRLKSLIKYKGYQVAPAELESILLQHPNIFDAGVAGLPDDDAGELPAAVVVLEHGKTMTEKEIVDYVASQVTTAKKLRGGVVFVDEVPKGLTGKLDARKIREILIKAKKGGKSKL
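Biochemical qHTS of compounds, final roughly 60 µM downward over six points, against 10 nM purified firefly luciferase using Km concentrations of substrates (10 uM D-luciferin, 10 uM ATP) in Tris acetate pH 7.5 buffer; luminescence output.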
Rab9 promoter act: qHTS Assay for Rab9 Promoter Activators. Huh7 Rab9 promoter-luciferase reporter, luminescence, 24 h. Potency, µM (titrated, usually from 9.22 µM), for inactives: at the top dose activation, negative = inhibition, actives largely listed as activators. 2.8% of 320,000 active; further: % of control where 0% means no effect; nearly all actives have a fitted effect of over 60% in size
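Stable Rab9-luc Huh7, 1500 cells/well, 2 h settle; cmpd in DMSO, 24 h, 37 °C/5% CO2; luciferase reagent 10 min RT; luminescence.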
SMN2 splice up: qHTS Assay for Enhancers of SMN2 Splice Variant Expression; 2.8% of 210,000 active; Potency, µM (titrated, usually from 46.1 µM), for the others: at the highest dose activity change, positive = activation, most hits filed as activators; HEK293 SMN2-luciferase splicing reporter, luminescence, 30-36 h; further: % of control where 0% means no effect; nearly all actives have a fitted effect of over 55% in size
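HEK293 cells carry an SMN2 minigene-luciferase reporter in which exon 7 inclusion puts luciferase in frame. Cells were seeded at 2000 cells/well, attached for 10-12 hours, then exposed to compounds for 30-36 hours at 37C before ONE-Glo luminescence.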
ELG1 genotoxic: qHTS screen for small molecules that induce genotoxicity in human embryonic kidney (HEK293T) cells expressing luciferase-tagged ELG1 | HEK293T ELG1-luciferase reporter, luminescence, 16 h | Potency, µM (titrated, usually from 46 µM), for inactives: at the highest dose activity change, positive = activation, hits mostly activators | AID 504466, 2011 | 1.3% of 330,000 active; further: % of control where 0% means no effect; nearly all actives have a fitted effect of over 60% in size
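Screening used a luciferase reporter fused to human ELG1 in HEK293T cells. Luminescence was read on a CCD plate imager after 16 hr exposure and 30 min ONE-Glo incubation.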
NPC1 promoter act: qHTS Assay for NPC1 Promoter Activators. Huh7 NPC1 promoter luciferase reporter, 24 h. Potency, µM (highest dose often 9.22 µM), for inactives: at the top dose activation, actives largely listed as activators. 2.4% of 320,000 active. AID 485313, 2010; further: % of control where 0% means no effect; nearly all actives have a fitted effect of over 60% in size
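Luciferase expression driven by the NPC1 promoter was measured in stably transfected Huh7 cells after a 24 h compound incubation, using a luciferase reagent and a luminescence read.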
Numbers without * were called inactive; ? = inconclusive; . = no result given; [ ] = remark or other dose. In the library only some 7.4% were active in any assay of this set; here they are far more common. The call rests on the fitted dose curve; in most records, active means well fitted curve in the direction sought with a large enough effect; inconclusive means small, poorly fitted or top-dose-only effect, or another doubt; inactive means no such curve, though single readings can be large; an effect the other way counts as inactive or inconclusive. Potency means the concentration at half of the fitted maximal effect.

SMILES | FLuc modulator | Rab9 promoter act | SMN2 splice up | ELG1 genotoxic | NPC1 promoter act
CCOC(=O)c1cc(-c2ccccc2)sc1NC(=O)C(C)N1C(=O)c2ccccc2C1=O (stereo not drawn) | -1.8% | -4.1% | -18.4% | 0.1% | -0.3%
O=C1NC(=Nc2ccccc2)S/C1=C\c1cccn1-c1ccccc1 | 10.7µM* | 24.4% | ? | ? | -1.4%
Cc1cccc(S(=O)(=O)Nc2ccc(-n3c(C)nc4ccccc4c3=O)cc2)c1 | -0.2% | -2.6% | . | -1.6% | -2.5%
O=C(COC(=O)c1cc(S(=O)(=O)N2CCOCC2)ccc1F)NCc1ccco1 | 1.4% | 4.2% | . | 0.8% | -5.7%
Cc1ccc(O)c(C=Nc2ccc3[nH]ncc3c2)c1 | 19µM* | -5.6% | 22.5% | -3.0% | 4.6%
O=C(N/N=C/c1ccc([N+](=O)[O-])cc1)c1cc(C2CC2)[nH]n1 | 6.9% | -3.5% | . | 8.1% | 2.0%
CCNc1nc(NCC)nc(N/N=C/c2ccc(N(C)C)cc2)n1 | ? | -3.0% | 4.2% | -1.3% | 2.1%
COc1cccc(Nc2nc(-c3sc(NC(=O)c4ccco4)nc3C)cs2)c1 | 23.9µM* | -5.8% | 1.0% | -8.4% | -6.2%
O=C(c1cc(-c2ccc(Cl)cc2)on1)N1CCc2ccccc2C1 | ? | -0.6% | . | 0.9% | 2.0%
CSc1nnc(NC(=O)CCc2ccccc2)s1 | -8.0% | ? | -7.1% | 7.0% | 6.4%
Cn1c(/N=C/c2ccccc2[N+](=O)[O-])nc2ccccc21 | 1.69µM* | 3.6% | . | -3.2% | -0.9%
CCOc1ccc(NC(=O)CSc2nc(C)c3c(c2C#N)CCCC3)cc1 | -0.2% | -2.1% | -15.4% | -0.5% | -4.7%
COc1ccccc1/C=C/C(=O)Nc1ccc(S(=O)(=O)Nc2cc(C)on2)cc1 | 23.9µM* | 3.1% | . | 14.4% | -0.8%
CCN1CCN(c2ccc(NC(=O)c3ccc4c(c3)OCO4)cc2)CC1 | 16.9µM* | ? | 15.8µM* | 9.2µM* | ?
COc1ccc(C(=O)COc2ccc(C)cc2NC(C)=O)cc1 | -9.0% | 1.26µM* | . | ? | 3.55µM*
N/C(=N\OC(=O)c1ccccc1)c1ccccn1 | 0.269µM* | 1µM* | . | ? | 1.78µM*
c1ccc(-n2cnnc2SCc2nc3ccccc3s2)cc1 | 16.9µM* | 28.7% | -17.2% | ? | 2.7%
CC(C1CCCC(=O)C1)[N+](=O)[O-] (stereo not drawn) | . | . | 12.5% | . | .
O=C(Nc1ccccn1)c1csc2c1CCCC2 | 6.75µM* | 1.78µM* | 12.6µM* | 7.3µM* | ?
Cc1ccc(OCC(=O)NC(=S)Nc2cccc(C)n2)cc1 | 0.4% | -3.9% | 3.0% | 2.1% | -1.0%
CCOC(=O)/C(C#N)=C\c1cc(C)n(-c2ccccc2)c1C | 0.426µM* | 1.78µM* | -65.5% | ? | 1.58µM*
CC(=O)Nc1ccc(NC(=O)COC(=O)/C=C/c2ccc3c(c2)OCO3)cc1 | -2.4% | 1.1% | . | 0.9% | -2.8%
Cc1ccccc1C(=O)Nc1cccc(C(=O)N/N=C/c2ccc3c(c2)OCO3)c1 | 3.01µM* | ? | . | 6.8% | 17.1%
CC(=O)Nc1ccc(Nc2cc(C)nc3c(-c4ccc(Cl)cc4)c(C)nn23)cc1 | 0.0% | -6.0% | -28.7% | 0.0% | -7.1%
NCCNC[C@@H]1COC2(CCCCCCCCCCC2)O1 | 1.2% | -16.3% | . | -0.1% | -5.9%
SMILES | FLuc modulator | Rab9 promoter act | SMN2 splice up | ELG1 genotoxic | NPC1 promoter act
CCCS(=O)(=O)NCc1cn2c(C)csc2n1 | ? | ? | 11.2µM* | 11.6µM* | ?
Cc1cccc(NC(=S)NC(C)C(c2ccccc2)N2CCN(C)CC2)c1C (stereo not drawn) | -0.3% | -1.0% | -5.1% | -0.3% | -5.3%
COc1cc(/C=N/Nc2ccc(C(F)(F)F)cn2)cc(OC)c1O | ? | 1.0% | 20.1% | -1.9% | 1.7%
CSc1ccccc1NC(=S)NC1CCCCC1 | 2.9% | -3.8% | 7.2% | -2.3% | 0.6%
O=C1CCC(C(=O)Nc2cccc3ccccc23)N1 (stereo not drawn) | 2.6% | -1.9% | 7.94µM* | 2.6% | -1.6%
C/C(=N\OC(=O)c1ccc(Br)cc1)c1ccccn1 | 0.536µM* | -7.5% | 0.3% | 2.1% | -1.0%
O=S(=O)(c1ccc(-c2ccccn2)s1)N1CCC2(CC1)OCCO2 | -0.7% | -7.0% | . | -6.8% | -0.5%
Cc1c(C(=O)N2CCCC2)oc2c1-c1nn(CC(=O)NC(C)c3ccccc3)cc1CC2 (stereo not drawn) | -8.9% | . | . | . | .
O=C(COC(=O)c1ccco1)NCCNC(=O)COC(=O)c1ccco1 | 4.1% | 6.6% | . | 1.1% | -2.8%
COc1ccc(Oc2ccc(C(F)(F)F)cc2NC(=O)c2ccc(OC)cc2)cc1 | -2.5% | -5.4% | . | -4.1% | -3.5%
O=C(Nc1cccc(S(=O)(=O)N2CCOCC2)c1)c1cc2ccccc2o1 | 16.9µM* | 1.1% | . | -8.2% | 0.7%
O=C(Nc1cccc(S(=O)(=O)Nc2ccc(Cl)cc2)c1)c1cc2c(s1)CCCC2 | 15.1µM* | 0.7% | -68.0% | -7.1% | -3.2%
CC(=O)c1cccc(NC(=O)Cn2nc(C)n3cccc3c2=O)c1 | -15.5% | . | . | . | .
Cc1ccc(C)c(CN2C(=O)c3ccccc3S(=O)c3ccc(C(=O)N4CCN(c5ccccn5)CC4)cc32)c1 (stereo not drawn) | 0.4% | 0.8% | 4.47µM* | -13.8% | -5.1%
Cc1cc(NC(=O)c2cnn3cccnc23)no1 | ? | ? | ? | 4.11µM* | ?
CN(C)/C=N/NC(=O)c1ccc(Cl)cc1 | -0.3% | -3.9% | 13.7% | -0.1% | 0.7%
N#C/C(=C\c1ccc(-c2ccc(Cl)c(C(=O)O)c2)o1)c1nc2ccccc2[nH]1 | 6.01µM* | 15.2% | 2.2% | . | 7.5%
COc1ccc(NC(=O)c2ccc3ncsc3c2)cc1 | 8.49µM* | 1.41µM* | . | ? | 3.16µM*
CCc1nnc(NC(=O)c2cccc(NC(=O)C(C)C)c2)s1 | ? | ? | 15.8µM* | 28.9% | ?
COc1cccc(COc2ccc3c(C)cc(=O)oc3c2)c1 | 3.01µM* | 2.82µM* | . | 7.3µM* | 2.24µM*
O=C(Nc1ccc2c(c1)OCO2)c1ccc2c(c1)OCO2 | 2.13µM* | 0.562µM* | 5.01µM* | ? | 0.794µM*
COc1cc2c(cc1OC)CN(c1ccc3ccccc3n1)CC2 | ? | 18.4% | . | ? | 16.0%
O=C(N/N=C/c1sc2ccccc2c1O)c1ccccc1 | 16.9µM* | -30.3% | -107.0% | ? | -27.0%
O=C(CSc1ccc(Cl)cc1)NC(=O)c1ccccc1 | 0.7% | -0.8% | . | -0.4% | -0.9%
COCCNS(=O)(=O)c1ccc(-c2ccc(Cl)cc2)cc1 | -9.3% | -12.7% | . | 2.3% | -0.3%
Cc1ccc(C(=O)NC(=S)NCC2CCCO2)cc1Br (stereo not drawn) | 19µM* | 29.1% | 20µM* | 16.3% | 23.4%
COc1cccc(C(=O)N2CCN(C(=O)COc3ccc4ccccc4c3)CC2)c1 | 6.01µM* | -2.2% | . | -24.3% | -4.9%
NC(=Nc1ccccc1)NC(=O)c1nc(Cl)c(N)nc1N | . | ? | 14.1µM* | . | ?
O=C(COC(=O)c1cc(-c2ccccc2)nc2ccccc12)c1ccc(Br)cc1 | -12.6% | . | -2.9% | . | .
O=C(COC(=O)c1cc2ccccc2o1)NCc1ccco1 | . | 0.3% | . | 4.0% | 0.8%
